From article PMC5700166
Where a chain is given by its changes, count along the chain named.

Tests used:
Assay in all cases: protein-binding microarray (PBM); PBM: ~300 nM protein, 6 mM HEPES pH 7.8, 80 mM KCl, 0.5 mM EDTA, 0.5 mM EGTA, 6% glycerol, 35 ng/ul poly-dIdC, 1% milk, 1 h, room temperature; Ap Aiptasia and Nv Nematostella (sea anemones) / Co Capsaspora / Aq Amphimedon (sponge) / Dm Drosophila / Hu human; RHD is the Rel homology domain; high values mean tight binding
Settings in all cases: dsDNA, one strand shown
GST-Ap-NF-kB RHD = target: T1, GST-Ap-NF-kB RHD (Exaiptasia pallida (Aiptasia), UniProt A0A913YAJ5 2-422)
T1 sequence: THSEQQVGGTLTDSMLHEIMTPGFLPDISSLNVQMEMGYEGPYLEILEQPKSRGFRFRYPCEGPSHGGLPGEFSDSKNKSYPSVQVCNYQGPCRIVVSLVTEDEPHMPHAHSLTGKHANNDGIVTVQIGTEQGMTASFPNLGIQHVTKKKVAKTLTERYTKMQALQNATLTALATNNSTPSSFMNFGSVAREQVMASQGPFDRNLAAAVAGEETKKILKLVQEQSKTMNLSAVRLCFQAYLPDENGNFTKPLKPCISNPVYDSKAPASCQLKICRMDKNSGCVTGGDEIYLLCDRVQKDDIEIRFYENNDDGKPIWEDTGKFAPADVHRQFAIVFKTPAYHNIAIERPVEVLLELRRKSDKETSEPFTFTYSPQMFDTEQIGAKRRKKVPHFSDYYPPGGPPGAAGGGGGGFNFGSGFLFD

[1] = target: T2, GST-Nv-NF-kB (Cys allele) (Nematostella vectensis, UniProt E5G601 2-411)
T2 sequence: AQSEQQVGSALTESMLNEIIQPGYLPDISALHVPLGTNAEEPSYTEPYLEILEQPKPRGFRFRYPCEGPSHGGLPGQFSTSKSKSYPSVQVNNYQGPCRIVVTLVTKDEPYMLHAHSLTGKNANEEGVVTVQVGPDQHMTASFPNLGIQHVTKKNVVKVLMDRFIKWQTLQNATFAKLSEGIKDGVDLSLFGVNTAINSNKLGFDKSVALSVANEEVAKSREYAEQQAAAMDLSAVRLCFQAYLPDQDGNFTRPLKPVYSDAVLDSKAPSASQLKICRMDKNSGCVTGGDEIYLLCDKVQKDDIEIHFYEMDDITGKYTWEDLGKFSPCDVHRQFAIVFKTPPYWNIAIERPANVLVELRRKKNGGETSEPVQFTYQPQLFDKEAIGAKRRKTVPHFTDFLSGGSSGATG

[2] = target: T3, GST-Nv-NF-kB (Ser allele) (Nematostella vectensis, UniProt A7UNT2 2-411)
T3 sequence: T2 sequence with Q21R, C66S, S207N, E215Q, V217A, E225K, A268E, D399E

GST-Co-NF-kB = target: T4, GST-Co-NF-kB (Capsaspora owczarzaki, UniProt F1ARL5 200-546)
T4 sequence: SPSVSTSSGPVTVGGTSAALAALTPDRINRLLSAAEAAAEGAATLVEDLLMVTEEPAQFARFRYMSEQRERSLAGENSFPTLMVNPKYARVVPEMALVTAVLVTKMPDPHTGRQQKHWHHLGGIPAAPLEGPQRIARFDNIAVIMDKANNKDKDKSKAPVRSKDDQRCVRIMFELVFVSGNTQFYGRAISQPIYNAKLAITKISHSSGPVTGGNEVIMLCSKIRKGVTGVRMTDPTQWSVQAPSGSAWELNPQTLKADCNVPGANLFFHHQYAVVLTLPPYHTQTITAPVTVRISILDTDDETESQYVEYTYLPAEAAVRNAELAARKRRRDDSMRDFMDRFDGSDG

GST-Dm-Relish = target: T5, GST-Dm-Relish (Drosophila melanogaster, UniProt Q94527 99-473)
T5 sequence: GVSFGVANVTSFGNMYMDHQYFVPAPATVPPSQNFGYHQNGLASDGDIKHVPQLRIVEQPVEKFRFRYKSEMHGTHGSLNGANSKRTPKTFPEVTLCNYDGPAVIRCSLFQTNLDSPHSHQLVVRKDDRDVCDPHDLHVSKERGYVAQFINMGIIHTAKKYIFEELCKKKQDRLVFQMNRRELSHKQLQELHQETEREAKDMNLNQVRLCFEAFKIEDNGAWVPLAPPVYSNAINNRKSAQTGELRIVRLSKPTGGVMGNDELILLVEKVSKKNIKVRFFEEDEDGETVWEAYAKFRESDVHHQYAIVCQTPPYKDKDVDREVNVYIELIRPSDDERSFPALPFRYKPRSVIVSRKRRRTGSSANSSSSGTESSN

GST-Aq-NF-kB = target: T6, GST-Aq-NF-kB (Amphimedon queenslandica, UniProt A9Y5G7 2-389)
T6 sequence: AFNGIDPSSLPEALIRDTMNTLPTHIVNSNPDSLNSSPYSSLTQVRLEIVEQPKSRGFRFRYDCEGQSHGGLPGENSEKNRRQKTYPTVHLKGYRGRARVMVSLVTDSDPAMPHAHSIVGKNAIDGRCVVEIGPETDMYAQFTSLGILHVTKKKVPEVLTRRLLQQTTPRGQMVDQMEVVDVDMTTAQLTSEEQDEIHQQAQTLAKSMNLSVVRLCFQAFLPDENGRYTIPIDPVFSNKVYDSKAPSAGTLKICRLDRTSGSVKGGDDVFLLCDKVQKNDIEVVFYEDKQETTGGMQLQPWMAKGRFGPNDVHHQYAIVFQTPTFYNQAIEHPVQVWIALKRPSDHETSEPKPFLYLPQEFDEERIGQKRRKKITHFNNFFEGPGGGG

GST-Hu-p50 = GST-Hu-p50 (Homo sapiens, UniProt P19838 7-356)
GST-Hu-p50, sequence (P19838 7-356): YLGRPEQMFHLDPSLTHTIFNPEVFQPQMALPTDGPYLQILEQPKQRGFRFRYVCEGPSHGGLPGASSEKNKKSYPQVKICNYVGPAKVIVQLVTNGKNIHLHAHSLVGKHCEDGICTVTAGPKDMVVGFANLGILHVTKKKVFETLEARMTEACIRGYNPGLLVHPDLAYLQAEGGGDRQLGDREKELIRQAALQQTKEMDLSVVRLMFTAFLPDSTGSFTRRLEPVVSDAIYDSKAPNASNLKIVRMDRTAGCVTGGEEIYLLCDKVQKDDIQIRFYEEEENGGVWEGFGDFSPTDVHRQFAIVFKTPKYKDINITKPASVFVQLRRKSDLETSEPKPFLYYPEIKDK

Sequence | binding signal (GST-Ap-NF-kB RHD) [z-score] | binding signal [1] [z-score] | binding signal [2] [z-score] | binding signal (GST-Co-NF-kB) [z-score] | binding signal (GST-Dm-Relish) [z-score] | binding signal (GST-Aq-NF-kB) [z-score] | binding signal (GST-Hu-p50) [z-score]
CCGATTAACATCAGCAACCCCCCTGATGTTAATCGGGTCTTGATTCGCTTGACGCTGCTG | 5.04 | 3.58 | 3.86 | 2.82 | 6.14 | 4.16 | 4.83
CCGATTAACATCAAAAATCCCAGTGATGTTAATCGGGTCTTGATTCGCTTGACGCTGCTG | 3.43 | 3.35 | 2.65 | 2.44 | 7.35 | 3.8 | 3.5
CCGATTAACATCAGAGTATTCCCTGATGTTAATCGGGTCTTGATTCGCTTGACGCTGCTG | 3.08 | 2.98 | 3.2 | 2.71 | 2.22 | 3.06 | 1.6
CCGATTAACATCAGAAAGCCCCCTGATGTTAATCGGGTCTTGATTCGCTTGACGCTGCTG | 6.56 | 7.59 | 5.42 | 2.16 | 7.39 | 6.98 | 6.29
CCGATTAACATCAGGGGAGATAATGATGTTAATCGGGTCTTGATTCGCTTGACGCTGCTG | 5.17 | 5.28 | 5.56 | 6.03 | 1.79 | 2.74 | 3.67
CCGATTAACATCACCCCGTCCCCTGATGTTAATCGGGTCTTGATTCGCTTGACGCTGCTG | 4.62 | 3.83 | 3.99 | 3.98 | 2.65 | 4.15 | 3.21
